Measurements as given in PubChem BioAssay (NCI).
The panel holds about 79,000 compounds, 15% with a hit somewhere; the sample as a whole holds those more often. The source made the active and inactive calls. No stated cut-off is given here; in the data, active means growth inhibition above about 70%; inactive means the rest.

Tests used:
[1] = NCI Yeast Anticancer Drug Screen. Data for the rad50 strain (AID 155);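 further: 0% = growth of vehicle-only cultures of the same strain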; conditions: S. cerevisiae rad50 strain growth inhibition, hits give high values
Procedure, shortened: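 DNA repair mutant yeast, compound exposure, growth read-out; inhibition is taken relative to vehicle.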

[2] = NCI Yeast Anticancer Drug Screen. Data for the mec2-1 strain (AID 157); conditions: S. cerevisiae mec2-1 strain, hits give high values
Procedure, shortened: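 mec2-1 yeast strain, carrying an alteration in DNA damage repair or cell cycle control, was exposed to compounds; growth inhibition was measured relative to vehicle-treated controls.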

[3] = NCI Yeast Anticancer Drug Screen. Data for the sgs1 mgt1 strain (AID 161);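 further: 0% = growth of cultures given vehicle only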; conditions: S. cerevisiae sgs1 mgt1 strain, hits give high values
Procedure, shortened: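 This yeast growth screen uses a strain with defined DNA-repair lesions; compound-treated growth is compared with vehicle-treated growth.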

[4] = NCI Yeast Anticancer Drug Screen. Data for the cln2 rad14 strain (AID 165);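 further: 0% = growth equal to vehicle treated cultures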; conditions: S. cerevisiae cln2 rad14 strain, hits give high values
Procedure, shortened: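 Yeast carrying cln2 and rad14 alterations (cell cycle control and DNA damage repair) were exposed to compounds. Growth inhibition was measured against vehicle-treated controls.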

[5] = NCI Yeast Anticancer Drug Screen. Data for the bub3 strain (AID 167); conditions: S. cerevisiae bub3 mutant strain, hits give high values
Procedure, shortened: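 In this screen, a yeast mutant lacking normal mitotic checkpoint function is challenged with compound. Relative growth versus vehicle gives the inhibition value.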

[6] = NCI Yeast Anticancer Drug Screen. Data for the mlh1 rad18 strain (AID 175); conditions: S. cerevisiae mlh1 rad18 strain growth inhibition, hits give high values
Procedure, shortened: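 Growth inhibition of the yeast strain was measured after compound exposure and expressed relative to vehicle-treated controls. The strain carries defined defects in DNA damage repair.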

[7] = at 5.0 µM (retest, dose inferred, filed as 0.5)
[8] = at 50.0 µM (retest, dose inferred, filed as 5.0)

Measured: growth inhibition

CN(C)CC/C(=N\Nc1ccc(Cl)cc1Cl)c1ccccc1
active: [1]; [7] 90% | [1]; [8] 99% | [1]; at 50.0 µM 99.5% | [2]; [7] 79% | [2]; [8] 100% | [2]; at 50.0 µM 99.5% | [3]; [7] 97% | [3]; [8] 100% | [3]; at 50.0 µM 99.5% | [4]; [7] 95% | [4]; [8] 99% | [4]; at 50.0 µM 99.2% | [5]; [7] 96% | [5]; [8] 100% | [5]; at 50.0 µM 99.5% | [6]; [7] 96% | [6]; [8] 100% | [6]; at 50.0 µM 99.2%

C[n+]1c(/C=C/c2ccccc2Cl)ccc2ccccc21
active: [1]; at 50.0 µM 98.7% | [2]; [8] 80% | [2]; at 50.0 µM 99% | [3]; at 50.0 µM 99.2% | [4]; at 50.0 µM 98.5% | [5]; at 50.0 µM 98.8% | [6]; at 50.0 µM 98.8%
inactive: [1]; [7] -3% | [1]; [8] 37% | [2]; [7] 2% | [3]; [7] -8% | [3]; [8] 35% | [4]; [7] 0% | [4]; [8] 34% | [5]; [7] -5% | [5]; [8] 33% | [6]; [7] -8% | [6]; [8] 48%

NCCCC(=O)NC(Cc1cnc[nH]1)C(=O)O (configuration not stated)
inactive: [1]; [7] 0% | [1]; [8] -5% | [1]; at 50.0 µM -1.3% | [2]; [7] -6% | [2]; [8] -4% | [2]; at 50.0 µM 29.4% | [3]; [7] 1% | [3]; [8] -11% | [3]; at 50.0 µM 11.8% | [4]; [7] 1% | [4]; [8] -2% | [4]; at 50.0 µM 32.5% | [5]; [7] -4% | [5]; [8] -1% | [5]; at 50.0 µM 2.75% | [6]; [7] -11% | [6]; [8] -37% | [6]; at 50.0 µM -6.45%

OCCSCc1cc(Cl)cc(Cl)c1O
active: [1]; [8] 76% | [3]; [8] 90% | [3]; at 50.0 µM 78.7% | [5]; [8] 77% | [5]; at 50.0 µM 78% | [6]; [8] 91% | [6]; at 50.0 µM 78.8%
inactive: [1]; [7] 7% | [1]; at 50.0 µM 56% | [2]; [7] -12% | [2]; [8] 60% | [2]; at 50.0 µM 48.2% | [3]; [7] -6% | [4]; [7] -10% | [4]; [8] 44% | [4]; at 50.0 µM 44.4% | [5]; [7] -6% | [6]; [7] 0%

Cc1ccc2nc(CC(=O)c3cccnc3)c(CC(=O)c3cccnc3)nc2c1
inactive: [1]; [7] 7% | [2]; [7] 12% | [2]; at 50.0 µM 63.2% | [3]; [7] -1% | [3]; at 50.0 µM 66.7% | [4]; [7] 14% | [5]; [7] 8% | [5]; at 50.0 µM 60.7% | [6]; [7] 1% | [6]; at 50.0 µM 60.5%
active: [1]; [8] 95% | [1]; at 50.0 µM 76.3% | [2]; [8] 94% | [3]; [8] 87% | [4]; [8] 96% | [4]; at 50.0 µM 76.3% | [5]; [8] 93% | [6]; [8] 91%

Cc1nc2ccc(N=Nc3c(O)ccc4ccccc34)cc2[nH]1
active: [1]; at 50.0 µM 85.3% | [2]; at 50.0 µM 77.1% | [3]; at 50.0 µM 91.7% | [4]; at 50.0 µM 72.3% | [5]; [8] 77% | [5]; at 50.0 µM 86.2% | [6]; at 50.0 µM 82.5%
inactive: [1]; [7] -6% | [1]; [8] 30% | [2]; [7] -7% | [2]; [8] 20% | [3]; [7] 11% | [3]; [8] 35% | [4]; [7] -12% | [4]; [8] 17% | [5]; [7] -4% | [6]; [7] -33% | [6]; [8] 66%

FC(F)(F)C(F)(F)C1(F)C(F)(F)C(F)(F)C(F)(F)C(F)(F)C1(F)F
inactive: [1]; [7] -1% | [1]; [8] -2% | [2]; [7] -2% | [2]; [8] 1% | [3]; [7] -1% | [3]; [8] -3% | [4]; [7] 1% | [4]; [8] -8% | [5]; [7] 3% | [5]; [8] 4% | [6]; [7] 2% | [6]; [8] -2%
active: [1]; at 50.0 µM 99.7% | [2]; at 50.0 µM 99.5% | [3]; at 50.0 µM 99.6% | [4]; at 50.0 µM 97.2% | [5]; at 50.0 µM 99.5% | [6]; at 50.0 µM 99.2%

CCCCC(=S)N1CCN(c2ccccc2)CC1
inactive: [1]; [7] -3% | [1]; [8] -8% | [2]; [7] 10% | [2]; [8] 12% | [2]; at 50.0 µM 62.2% | [3]; [7] 5% | [3]; [8] 9% | [4]; [7] -1% | [4]; [8] -14% | [4]; at 50.0 µM 14.9% | [5]; [7] 2% | [5]; [8] 20% | [6]; [7] -2% | [6]; [8] -9%
active: [1]; at 50.0 µM 90.3% | [3]; at 50.0 µM 92.1% | [5]; at 50.0 µM 81.7% | [6]; at 50.0 µM 87.8%

CCCCN(CCCC)CN1C(=O)/C(=C/c2ccc(NC(C)=O)cc2)NC1=S
active: [1]; at 50.0 µM 78% | [2]; at 50.0 µM 79.6% | [3]; at 50.0 µM 79.9% | [4]; at 50.0 µM 79.8% | [5]; at 50.0 µM 72.7% | [6]; [8] 79% | [6]; at 50.0 µM 86.2%
inactive: [1]; [7] 7% | [1]; [8] 62% | [2]; [7] -7% | [2]; [8] 64% | [3]; [7] -1% | [3]; [8] 64% | [4]; [7] -2% | [4]; [8] 63% | [5]; [7] -15% | [5]; [8] 53% | [6]; [7] -3%
